The values that follow come from PubChem BioAssay (EPA / NIEHS).

Molecules are shown by their SMILES. Records with an inconclusive call do not appear. The source made the active and inactive calls. How the source made its calls, unless noted: active means hit-call score of the fitted dose curve at least 0.9, where 1 is the maximum; inactive means score below 0.9.

Test [1] in a line: CCTE_Shafer_MEA_acute_burst_duration_mean: CCTE's Neural Acute Assay for Mean Burst Duration, Shafer Lab (AID 2284014).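 Further: hits are decreases in mean burst duration relative to DMSO controls.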 The procedure, abridged:
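Acute exposure of mature rat cortical networks (DIV 13 or 15) grown on microelectrode arrays to 0.03-40 uM compound. Mean burst duration compared with the 40-min pre-dose baseline over a 40-min post-dose recording at 37 C.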

A short description of test [2]: CCTE_Shafer_MEA_acute_interburst_interval_mean: CCTE's Neural Acute Assay for Mean Interburst Interval, Shafer Lab (AID 2284016).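 Further: percent change of mean interburst interval versus each well's own pre-dose baseline; curves fitted for decrease in interburst interval relative to DMSO.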 The procedure, abridged: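 MEA recording of spontaneous network bursting in primary rat cortical cultures; mean interburst interval was compared before and after a 40-min compound exposure (0.03-40 uM) and expressed as percent change, relative to DMSO.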

Test [3] can be described thus: CCTE_Shafer_MEA_acute_burst_percentage_mean: CCTE's Neural Acute Assay for Percentage of Spikes in a Burst, Shafer Lab (AID 2284017).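 On AC50: curve fitted for loss of signal so potency reflects decreased burst percentage.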 In outline: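 Compounds were tested at 0.03-40 uM on primary rat cortical neuron networks grown over microelectrodes, with at least three wells per compound. Spontaneous firing was recorded for 40 min before and 40 min after dosing, and the change in burst percentage was computed per well.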

The nature of test [4]: CCTE_Shafer_MEA_acute_burst_percentage_std: CCTE's Neural Acute Assay for Standard Deviation of Burst Percentage, Shafer Lab (AID 2284018).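 Further: fitted in the negative direction so actives lower burst percentage SD.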 The procedure, abridged: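 Primary rat cortical neurons on 16-electrode MEA wells were recorded 40 min at baseline (DIV 13 or 15), then 40 min after compound (0.03-40 uM), at 37 C. Well value is SD across electrodes of spikes-in-bursts/total spikes; endpoint is percent change, DMSO-referenced.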

The nature of test [5]: CCTE_Shafer_MEA_acute_per_network_burst_spike_number_mean: CCTE's Neural Acute Assay for Average Number of Spikes in a Network Burst, Shafer Lab (AID 2284019).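 On AC50: curve fitted for loss of signal so actives reduce spikes per network burst.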 In outline: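 Acute exposure of rat primary cortical networks (DIV 13/15) on MEAs; adaptive spike detection at 8x rms noise, 37 C. Percent change in spikes per network burst after 40 min with compound (0.03-40 uM), negative direction vs DMSO.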

Test [6] can be described thus: CCTE_Shafer_MEA_acute_per_network_burst_spike_number_std: CCTE's Neural Acute Assay for Standard Deviation of Number of Spikes in a Network Burst, Shafer Lab (AID 2284020).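 Further: fitted for decrease in spike-number SD versus DMSO so actives lower it.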 The procedure, abridged:
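Acute MEA exposure, rat cortical neurons, 0.03-40 uM. Per-well % change versus own baseline; DMSO as negative control.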

Test [7] in a line: CCTE_Shafer_MEA_acute_per_network_burst_electrodes_number_mean: CCTE's Neural Acute Assay for Mean Number of Electrodes in a Network Burst, Shafer Lab (AID 2284021).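 Further: curves fitted for decreases only so hits reduce electrodes per burst.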 In outline: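 Primary rat cortical networks, mwMEA, 37 C. 20 min stabilization, 40 min baseline, compound 0.03-40 uM, 40 min re-record. Wells need >=10 active electrodes; percent change per well, negative fitting direction.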

Test [8] can be described thus: CCTE_Shafer_MEA_acute_network_burst_percentage: CCTE's Neural Acute Assay for Percentage of Network Bursts, Shafer Lab (AID 2284022).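 Further: curves fitted for loss so actives lower network burst percentage.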 In outline:
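Readout is the fraction of spikes falling in network bursts, expressed as per-well percent change from a 40-min pre-exposure baseline. Primary rat cortical neurons on MEA were exposed to 0.03-40 uM compound on DIV 13 or 15 and recorded for 40 min at 37 C.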

A short description of test [9]: CCTE_Shafer_MEA_acute_cross_correlation_area: CCTE's Neural Acute Assay for Area of Cross Correlation, Shafer Lab (AID 2284024).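 Further: area under pooled inter-electrode spike cross-correlation near zero lag as percent change from own baseline; curves fitted for loss of cross-correlation area so actives lower synchrony.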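 On outcome: rat primary cortical neuron networks on 48-well MEA at DIV 13 or 15 with 40 min exposure.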 The procedure, abridged: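 Plates equilibrated 20 min at 37 C, then 40 min baseline was recorded, compound was added (0.03-40 uM), and a further 40 min was recorded. Wells needed ≥10 active electrodes (≥5 spikes/min) on exposure day.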
A short description of test [10]: CCTE_Shafer_MEA_acute_cross_correlation_HWHM: CCTE's Neural Acute Assay for Cross Correlation at Half Width at Half Maximum, Shafer Lab (AID 2284026).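 Further: percent change per well from pre-dose baseline in spike cross-correlogram half width; hits are a decrease in cross-correlogram half width relative to DMSO.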 In outline:
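Rat cortical neuron cultures on microelectrode arrays were equilibrated 20 min at 37 C, recorded 40 min at baseline, then 40 min after compound addition (0.03-40 uM, ≥3 wells). Spikes were detected at 8x rms noise after 300-5000 Hz band-pass filtering.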

Test [11] is described as follows: CCTE_Shafer_MEA_acute_synchrony_index: CCTE's Neural Acute Assay for Synchrony, Shafer Lab (AID 2284027).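 Further: network synchrony index of spontaneous spiking in primary rat cortical neurons on MEAs; fitted for loss of signal so actives lower synchrony relative to DMSO.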 In outline: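 Rat cortical cultures, DIV 13/15; spikes detected at 8x rms noise, 300-5000 Hz band-pass. Compound 0.03-40 uM, ≥3 wells; 40-min pre- and post-exposure recordings, 37 C. Readout: % change in synchrony index; loss-of-signal fit vs DMSO.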
Test [12] is described as follows: CCTE_Shafer_MEA_dev_firing_rate_mean: CCTE's Neural Network Formation Assay for Mean Firing Rate, Shafer Lab (AID 2284031).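 Further: curve fitted for loss of firing so AC50 reflects decreased mean firing rate.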 The procedure, abridged: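 Read-out: spike count/recording length, averaged over active electrodes, then AUC across days 5, 7, 9, 12. Rat cortical cultures on MEA; continuous 12-day exposure, media and treatment renewed DIV 5, 9; DMSO baseline.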

Test [13] in a line: CCTE_Shafer_MEA_dev_per_burst_spike_percent: CCTE's Neural Network Formation Assay for Percent of Spikes in a Burst, Shafer Lab (AID 2284032).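 Further: fitted as a decrease in burst spike percentage below DMSO baseline.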 The procedure, abridged:
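Value is trapezoidal AUC over recordings on days 5, 7, 9 and 12 of the well-mean fraction of spikes falling in single-electrode bursts; rat cortical cultures exposed continuously from plating, treatment renewed DIV 5 and 9, fitted downward against DMSO.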

The target of test [14] is Estrogen receptor (Homo sapiens) (UniProt P03372). The experiment in a line: CCTE_Deisenroth_AIME_384WELL_LUC_Active: CCTE's 384-well Estrogen Receptor Transactivation Assay with AIME metabolic competence (ERTA luciferase; metabolism positive), Deisenroth Lab (AID 2284030; active means hit-call score of the fitted dose curve at least 0.9, where 1 is the maximum). The procedure, abridged: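 AIME metabolism-positive mode: chemicals 0.002 - 200 uM, 2 h with alginate-bound PB/BNF-induced rat S9 → medium to VM7Luc4E2 ERTA, 24 h → luciferase. Positive fit vs 17beta-estradiol; n=4 typical.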

Test [15] in a line: CCTE_Deisenroth_AIME_384WELL_CTox_Active: Cytotoxicity Assessment (CTOX) in CCTE's 384-well Estrogen Receptor Transactivation Assay with AIME metabolic competence (metabolism positive), Deisenroth Lab (AID 2284037; active means hit-call score of the fitted dose curve at least 0.9, where 1 is the maximum;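 further: chemicals first conditioned 2 h by alginate-bound induced rat liver S9 before cells; activity means signal loss indicating cell death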). The procedure, abridged: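 VM7Luc4E2 breast cells received medium pre-incubated 2 h with chemical over alginate microspheres holding induced male Sprague Dawley rat liver S9; viability read 24 h later by protease-substrate fluorescence. Loss of signal, bidirectional fit, 0.002–200 uM.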

Test [16] has as its target Estrogen receptor (Homo sapiens) (UniProt P03372). The experiment in a line: CCTE_Deisenroth_AIME_384WELL_LUC_Inactive: CCTE's 384-well Estrogen Receptor Transactivation Assay without AIME metabolic competence (ERTA luciferase; metabolism negative), Deisenroth Lab (AID 2284038; active means hit-call score of the fitted dose curve at least 0.9, where 1 is the maximum;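 further: hits raise estrogen receptor luciferase signal so potencies reflect agonists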). In outline: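 Metabolism-negative mode: AIME lids stamped in alginate-water, no hepatic S9. 2 h chemical incubation → medium onto VM7Luc4E2 ERTA, 24 h. Readout luciferase luminescence; gain-of-signal fit vs 17beta-estradiol. Conc. 0.002 - 200 uM.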

A word on the AC50: it is the concentration at which the activity in the assay is half-maximal.

Sequence of Estrogen receptor (Homo sapiens) (P03372 whole entry, looked up): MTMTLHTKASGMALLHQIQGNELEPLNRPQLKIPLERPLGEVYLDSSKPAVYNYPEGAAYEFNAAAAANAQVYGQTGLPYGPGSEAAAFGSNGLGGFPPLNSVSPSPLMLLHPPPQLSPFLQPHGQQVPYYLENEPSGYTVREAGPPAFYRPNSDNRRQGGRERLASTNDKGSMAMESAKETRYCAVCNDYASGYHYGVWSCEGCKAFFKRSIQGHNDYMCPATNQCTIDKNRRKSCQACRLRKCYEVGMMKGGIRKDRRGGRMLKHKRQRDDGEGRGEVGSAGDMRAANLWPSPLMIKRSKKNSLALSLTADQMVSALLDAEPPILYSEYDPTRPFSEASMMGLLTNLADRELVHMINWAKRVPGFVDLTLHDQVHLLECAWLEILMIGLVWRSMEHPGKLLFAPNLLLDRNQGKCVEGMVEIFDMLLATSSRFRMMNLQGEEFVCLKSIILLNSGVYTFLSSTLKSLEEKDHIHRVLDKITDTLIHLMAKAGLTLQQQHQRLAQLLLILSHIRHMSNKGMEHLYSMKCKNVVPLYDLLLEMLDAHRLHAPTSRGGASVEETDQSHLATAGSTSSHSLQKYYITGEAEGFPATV

On to `CC(C)(OO)c1ccccc1`, for which the compound was called inactive in test [1], in test [2], in test [3], in test [4], in test [5] and in [6]. In addition, the result in [7], in test [8], in [9], in [10] and in test [11] was inactive.
`CC(C)(C)CC(C)(C)c1ccc(O)cc1`: the compound was called inactive in test [1], in test [3], in [4], in test [5], in test [6] and in [7]. Moreover, the compound was called inactive in test [8], in [9] and in test [11]. For the same compound, the AC50 is 5 µM (active) in test [2] and 36.4 µM (active) in test [10].
`CCC(=O)C(CC(C)N(C)C)(c1ccccc1)c1ccccc1` (stereo not drawn): the AC50 in test [1] is 0.208 µM (active); in test [3] it was 26.2 µM (active); in test [9], 0.062 µM (active); in [12], 3.42 µM (active); in test [13] it was 7.25 µM (active). Moreover, the compound was classed as inactive in test [2], in test [4], in test [5], in [6], in [7] and in test [8]. Also, in test [11], the result was inactive.
As to `C[C@]12CCC(=O)C[C@@H]1CC[C@@H]1[C@@H]2CC[C@]2(C)[C@@H](O)CC[C@@H]12`, the compound was classed as inactive in test [1], in test [2], in [5], in test [6], in test [7] and in test [8]. Besides, the compound was called inactive in test [9]. The AC50 is 30.5 µM (active) in test [3], 31.1 µM (active) in [4], 33.3 µM (active) in test [10] and 30.7 µM (active) in test [11].
Regarding `O=C(NCO)NCO`, the outcome in test [14], in test [15] and in [16] was inactive.
For `CC(=O)OC(c1ccccc1)C(Cl)(Cl)Cl` (stereo not drawn), the compound was called inactive in test [1], in [2], in test [4], in [5], in test [6] and in test [7]. Besides, the result in [8] and in test [9] was inactive. Also, the figures for the AC50 in test [3], in [10] and in [11] were 15 µM (active), 24.9 µM (active) and 26.7 µM (active), respectively.
On to `CC(=O)[O][Hg][c]1ccccc1`, for which the AC50 was 29.5 µM (active) in test [1]; 0.941 µM (active) in [2]; 1.13 µM (active) in [3]; 0.331 µM (active) in test [5]; 0.844 µM (active) in test [6]; 0.561 µM (active) in [7]. Besides, the AC50 was 1.3 µM (active) in [8]; 0.713 µM (active) in test [9]; 33.9 µM (active) in test [10]; 2.02 µM (active) in test [11]; 0.00554 µM (active) in test [12]; 0.0114 µM (active) in test [13]. Besides, the AC50 in test [15] was 66.1 µM (active). For the same compound, the result in test [4] was inactive.
